An excerpt weighted towards active compounds, which were near 2.3% of everything screened.
PAD4 inh – blocks human protein arginine deiminase 4 | Q9UM07 | recombinant PAD4, RCA probe fluorescence polarization | inhibition, % at 6.36 µM | 330,000 compounds, 0.41% hits | AID 485272;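 active = percent inhibition above a cutoff equal to the mean of all tested compounds plus 3 SD, cut at about 15% in these data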;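 note: 0% = PAD4 with RCA probe and DMSO and 100% = probe without PAD4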
GSTO1 inh – blocks human GSTO1 in RBBP9 counter-screen; P78417; recombinant GSTO1, activity-based probe fluorescence polarization; inhibition, % at 5.96 µM; 300,000 compounds, 1.1% hits;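 active = inhibition above the campaign mean inhibition plus 3 SD, cut at about 35% in these data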;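 note: 0% = GSTO1-1 with DMSO and 100% = wells lacking GSTO1-1 enzyme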
Target sequence (P78417 whole entry, looked up): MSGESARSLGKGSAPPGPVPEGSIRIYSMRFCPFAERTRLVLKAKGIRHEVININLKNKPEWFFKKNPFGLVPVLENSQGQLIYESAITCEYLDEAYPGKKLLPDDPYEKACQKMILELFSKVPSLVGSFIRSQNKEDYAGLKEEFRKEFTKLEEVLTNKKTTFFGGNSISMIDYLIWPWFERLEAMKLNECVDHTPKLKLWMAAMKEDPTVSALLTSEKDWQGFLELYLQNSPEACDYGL
Fam108B inh – blocks mouse Fam108B hydrolase in RBBP9 counter-screen; 300,000 compounds, 0.33% hits; recombinant Fam108B, FP-Rh probe fluorescence polarization; inhibition, % at 9.51 µM;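 active = inhibition above the screen mean inhibition plus 3 SD, computed separately per campaign, cut at about 18% in these data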;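 note: inhibitors lower polarization as less probe binds the enzyme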
PME-1 inh – PME-1 (human) inhibition; 320,000 compounds, 0.53% hits; inhibition, % at 5.9 µM; recombinant PME-1, FP-Rh probe fluorescence polarization; Q9Y570;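 active = inhibition above the campaign mean of all compounds plus 3 SD, cut at about 26% in these data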;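 note: competitive labeling of PME-1 active site by serine hydrolase directed probe; 0% = PME-1 with DMSO and 100% = wells lacking PME-1 enzyme; inhibitors block probe labeling so polarization falls and inhibition rises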
pPAFAH inh – pPAFAH (human) enzyme inhibition. Q13093. recombinant pPAFAH, FP-rhodamine probe fluorescence polarization. inhibition, % at 3.39 µM. 330,000 compounds, 1.5% hits. AID 463082;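 active = inhibition above the mean inhibition across the screen plus 3 SD, cut at about 25% in these data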;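 note: inhibitors block binding of the rhodamine activity-based probe so polarization drops; 0% = enzyme with DMSO and 100% = wells lacking pPAFAH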
* = called active by the depositor; nt = no result given.

SMILES	PAD4 inh	GSTO1 inh	Fam108B inh	PME-1 inh	pPAFAH inh
O=C(COC(=O)c1cc(=O)[nH]c2ccccc12)NC1CCCCC1	-3	nt	nt	nt	-3
CCOc1ccc(S(=O)(=O)N(CC)CC(=O)N2CCOCC2)cc1C	0	1	1	4	0
Cc1cccc(-n2c3nc(=O)[nH]c(=O)c-3cc3cc([N+](=O)[O-])ccc32)c1	1	-14	13	31*	3
CCN(CC(=O)NC(C)(C)C)C(=O)COc1c(Cl)cc(Cl)c2ccc(C)nc12	-7	7	-3	1	2
O=C1c2ccccc2C(=O)C1c1ccc(Br)cc1	-1	2	4	1	10
CCC(C)(C)NC(=O)CN(CC1CCCO1)C(=O)CNS(=O)(=O)c1ccccc1 (centres undefined)	0	9	-2	-3	5
N#CC1=C(S)N(c2ccccc2)C(c2ccc(-c3cc(Cl)ccc3Cl)o2)NC1=O (centres undefined)	-5	-3	0	12	36*
C#CCNC(=O)C1CCN(c2cc(C)nc(-c3ccccc3)n2)CC1	-2	5	1	-1	3
c1ccc2c(c1)CC1(CCCCC1)n1nnnc1-2	2	-3	-1	0	0
CCCCN(CCCNC(=O)C1CCN(S(=O)(=O)N2CCOCC2)CC1)c1ccccc1	2	-1	-4	4	28*
Cc1[nH]n(-c2ncc(-c3ccccc3)s2)c(=O)c1C(c1ccc(Cl)cc1)C(C#N)C#N (centres undefined)	-10	18	12	7	27*
Cc1ccc(Nc2ccc(C(=O)O)cc2N)cc1	-3	-2	-9	-17	28*
O=C(CSc1nnc(SCc2ccccc2)s1)N/N=C/C=C\c1ccco1	-8	8	4	0	28*
Cc1nn(-c2ccccc2)c(N2CCCC2)c1/C=N/Nc1ccc(S(N)(=O)=O)cc1[N+](=O)[O-]	-1	0	11	16	3
O=[N+]([O-])c1ccc(N/N=C\c2cccn2-c2ccccc2)nc1	-6	-7	7	19	29*
CCOCCSc1nc2c(c(-c3cccs3)c1C#N)CC/C2=C/c1cccs1	-7	2	0	-3	27*
CCC(NC(=O)NCc1ccccc1)(C(F)(F)F)C(F)(F)F	4	-2	3	-5	-1
COc1ccc(NS(=O)(=O)c2ccc(-n3nnc4ccccc43)c([N+](=O)[O-])c2)cc1	-6	-9	1	7	4
O=C(CN1CCCc2ccccc21)NCCc1ccc(Cl)cc1	-3	11	-2	11	5
O=C(NCC(c1ccco1)N1CCCCC1)c1ccc(S(=O)(=O)Nc2ccccc2)cc1 (centres undefined)	-6	1	-3	4	30*
CC(C)(C)C1N=C(c2ccc3ccccc3c2)OC1=O (centres undefined)	-3	nt	nt	-2	1
Cc1cc2ccccn2c1C(=O)c1ccc([N+](=O)[O-])o1	-1	86*	4	17	8
Cc1ccc(C(=O)N2CCN(c3ccc(NC(=S)NC(=O)Cc4ccccc4)cc3)CC2)cc1	-1	-3	0	2	25*
O=C1c2cc(O)cc(O)c2C(=O)c2c1cc(O)c([C@@H](CO)CCO)c2O	-5	18	10	5	31*
COCc1[nH][nH]c(=O)c1C=Nc1ccccc1	-4	3	-2	3	6
SMILES	PAD4 inh	GSTO1 inh	Fam108B inh	PME-1 inh	pPAFAH inh
CC(=O)Nc1ccc(S(=O)(=O)NCCSCc2ccccc2Cl)cc1	-2	54*	-1	2	9
CCCCCc1cccnc1	5	19	5	2	2
COc1cccc2[nH]c(C(=O)NN)c(N)c12	-12	16	3	20	6
COc1ccc([N+](=O)[O-])cc1NS(=O)(=O)c1ccc(Cl)c(C(=O)Nc2sc3c(c2C#N)CCCCC3)c1	-1	-4	-8	-7	3
COc1ccc(Cn2c(/C=C/c3ccccc3)nc3ccccc32)cc1	-4	-11	-3	-1	-2
C[C@@H]1C(=O)O[C@H]2C[C@@]34[C@H]5C[C@@H](C(C)(C)C)[C@]36[C@@H](OC(=O)[C@@H]6O)O[C@@]4(C(=O)O5)[C@]21O	-2	4	-2	2	4
COc1ccccc1N1CCN(C(=O)C2CCN(S(=O)(=O)c3ccc(C)cc3)CC2)CC1	-6	6	-1	41*	-1
CCN(CC)c1ccc(/C=N/NC(=O)Cc2nnc(NC(=O)Nc3ccccc3)s2)cc1	-11	-11	47*	37*	20
CS(=O)(=O)c1ccc(Cl)c(NC(=O)COC(=O)CCCN2C(=O)c3cccc4cccc(c34)C2=O)c1	2	1	-1	-2	0
COc1ccc(/C=N/N2C(=O)CSC2=S)cc1Br	-11	16	-2	-8	29*
CC(=O)N1CCN(c2ccccc2NC(=O)COc2ccc(Br)cc2)CC1	-2	3	1	-2	5
Cc1ccc(-c2nc(Nc3cccc(O)c3)c3ccccc3n2)cc1	-1	-20	1	-9	-2
O=C(NNC(=O)c1ccco1)c1csc(N2CCOCC2)n1	-2	6	0	-2	-5
Cc1ccc(-n2c(Cc3cccs3)nnc2SCC(=O)Nc2ccc(S(N)(=O)=O)cc2)cc1	2	-1	-1	-5	26*
O=c1cc(/N=C/c2coc3c(ccc4ccccc43)c2=O)[nH]c(=S)[nH]1	-1	42*	1	-3	6
O=C(NC(=S)N1CCN(c2ccc(C(F)(F)F)cc2[N+](=O)[O-])CC1)c1cccs1	0	6	3	-5	34*
O=C(O)c1[nH]c2ccccc2c1C(c1cc(Br)ccc1O)c1c(C(=O)O)[nH]c2ccccc12	-3	59*	7	-1	15
Cc1cccc(C)c1NC(=O)COC(=O)c1ccc([N+](=O)[O-])o1	-13	11	0	3	5
O=C(CCNC(=O)c1ccc([N+](=O)[O-])cc1)Nc1ccc(Cl)c(S(=O)(=O)N2CCOCC2)c1	-1	nt	nt	9	2
C/C(=N\OC(=O)c1ccc(Cl)c(Cl)c1)c1sc(C)nc1C	-2	5	-4	-3	34*
Cc1c(N2C(=O)c3ccc4c5c(ccc(c35)C2=O)CC4)c(=O)n(-c2ccccc2)n1C	1	36*	9	5	16
COc1ccc(/C=C2\N=C(C)OC2=O)cc1[N+](=O)[O-]	2	-3	6	-1	-2
O=C(O)c1[nH]c2ccccc2c1C(c1c(F)cccc1Cl)c1c(C(=O)O)[nH]c2ccccc12	-7	41*	-1	-1	7
COc1ccc(NS(=O)(=O)c2ccc(NC(=O)Cc3cccs3)cc2)cc1	-5	3	-3	-2	26*
O=C(N[C@@H](Cc1ccccc1)C(=O)OCc1ccccc1)c1nc[nH]c1C(=O)NCc1ccccc1	2	-10	-15	-10	33*
SMILES	PAD4 inh	GSTO1 inh	Fam108B inh	PME-1 inh	pPAFAH inh
O=C(/C(=N\Nc1ccc(Br)cc1)Sc1nnnn1-c1ccccc1)c1ccccc1	-3	1	-3	6	0
CC(C)(C)OC(=O)CNC(=O)c1[nH]cnc1C(=O)NC1CCN(C(=O)OC(C)(C)C)CC1	-1	-1	-2	0	2
Cc1ccc(OCCC(=O)OCC(=O)NCCc2ccccc2)cc1	-2	0	-1	4	24
O=C(CCC1CCCN(C(=O)CCCc2ccccc2)C1)N1CCN(c2ccccn2)CC1 (centres undefined)	-4	5	3	10	25*
CCCCC1=CC2=CC(=O)C(C)(OC(=O)c3ccc(Cl)nc3)C(=O)C2=CO1 (centres undefined)	20*	26	7	23	53*
COc1ccccc1N(CC(=O)NCc1ccccc1)C(=O)CCC(=O)Nc1nccs1	2	-2	0	5	6
